# Source: PubChem BioAssay AID624404 (Broad Institute, 2012)
# Among all 1,800 compounds or so, about 710 (39%) were called active. Inconclusive results (about 28%) are left out.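 Rule for the calls: active = luciferase signal rise whose fitted curve crosses a set activity limit at or below the top valid tested dose; inconclusive = flat fit with 30 to 70% rise, or poor fit; inactive = signal falling, flat within 30%, or crossing above top dose.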 A selection follows. Measured potencies and affinities stand elsewhere.
# Test: luciferase activators in glycosylation-insensitive reporter cells, dose response, counter-screen for N-linked glycosylation inhibitor project, D54 LucT cells, luminescence, cherry pick (AID 624404)
# Conditions: D54 LucT luciferase reporter counterscreen, 24 h; series mostly up to 19.5 µM
row,SMILES,outcome
1,COc1cc2c(cc1OC)C(C)N(C(=O)Nc1ccccc1)CC2 (configuration not stated),inactive
2,COc1ccc(C(=O)/C=C/Sc2nc3ccccc3o2)cc1,inactive
3,COc1cc(/C=N/Nc2nc3c(c(=O)n(C)c(=O)n3C)n2Cc2ccccc2)ccc1OC(=O)c1ccco1,inactive
4,COc1ccc(CCn2c(Br)nc3c2c(=O)[nH]c(=O)n3C)cc1,inactive
5,COc1cc(C2CC(=O)N(c3ccc(C)cc3)C(=O)C2)cc(OC)c1OC,inactive
6,CCN(CC)S(=O)(=O)c1cccc(NC(=O)CN2C(=O)NC3(CCC(C)CC3)C2=O)c1 (configuration not stated),inactive
7,CC(C)c1ccc(NC(=O)CN2C(=O)NC3(CCCCCCC3)C2=O)cc1,inactive
8,NC(=O)c1ccc2c(=O)n3c(-c4cc(Cl)c(N)c(Cl)c4)csc3nc2c1,inactive
9,OCC1OC(n2cnc3c(=S)nc[nH]c32)CC1O (configuration not stated),inactive
10,Cc1cccn2c(=O)c3cc(C(=O)NC4CCCC4)c(=N)n(CC4CCCO4)c3nc12 (configuration not stated),inactive
11,Cc1cccn2c(=O)c3cc(C(=O)NC4CCCC4)n(C)c3nc12,inactive
12,Cc1cccn2c(=O)c3cc(C(=O)N4CCCCC4)sc3nc12,inactive
13,Cc1cccn2c(=O)c3cc(C(=O)NC4CCCC4)c(=N)n(CCc4ccccc4)c3nc12,inactive
14,CCN(CC)CCOc1ccc2c(c1)C(=NNC(=O)c1ccccn1)c1cc(OCCN(CC)CC)ccc1-2,inactive
15,CC(C)Oc1ccc(C(=O)/C=C2/C(=O)Nc3ccccc32)cc1,inactive
16,O=C(CCl)Nc1ccc(Sc2ccc(NC(=O)CCl)cc2)cc1,inactive
17,CCc1ccc(NC(=O)Cn2c(=O)n(CCC(=O)NC3CCN(Cc4ccccc4)CC3)c(=O)c3ccccc32)cc1,inactive
18,Cc1[nH][nH]c(=O)c1C(c1ccc(-c2cccc(Cl)c2)o1)c1c(C)[nH][nH]c1=O,inactive
19,Cc1[nH][nH]c(=O)c1C(c1ccc(-c2ccc(F)cc2)o1)c1c(C)[nH][nH]c1=O,inactive
20,CC1(C(=O)Nc2ccc3c(c2)OCO3)Cc2c(-c3ccc4c(c3)OCO4)ccnc2O1 (configuration not stated),inactive
21,CC1(C(=O)Nc2ccc(Cl)cc2)Cc2c(-c3ccc4c(c3)OCO4)ccnc2O1 (configuration not stated),inactive

row,SMILES,outcome
1,CCOC(=O)c1cc2c(ccn2C)n1CC(=O)N1CCN(c2ccccc2)CC1,inactive
2,FC(F)(F)c1cccc(Sc2nc(-c3ccccc3)nnc2C(F)(F)F)c1,inactive
3,Nc1nonc1-c1nc2ccccc2n1CC(=O)N/N=C\c1ccc(-c2ccc(Cl)cc2)o1,inactive
4,COc1ccc(C(=O)/C=C/c2ccc(OC(=O)c3cc(OC)c(OC)c(OC)c3)cc2)cc1,inactive
5,N=c1c(C(=O)NCc2ccco2)cc2c(=O)n3ccccc3nc2n1CCc1ccccc1,inactive
6,COc1ccc(CCn2c(=N)c(S(=O)(=O)c3ccc(C)cc3)cc3c(=O)n4ccccc4nc32)cc1,inactive
7,Cc1ccc2nc3c(cc(C(N)=S)c(=N)n3CCCOC(C)C)c(=O)n2c1,inactive
8,CCOc1cc(/C=C/C(=O)c2ccc(C)cc2)ccc1OCC(=O)N(C)C,inactive
9,O=C(Nc1cccc(-n2cnnn2)c1)c1cc(Cl)ccc1Cl,inactive
10,c1ccc(CN2CCC(Nc3nc(-c4cccnc4)nc4ccccc34)CC2)cc1,inactive
11,COc1ccc(N2CC(C(=O)Nc3cc(C(F)(F)F)ccc3N3CCCC3)CC2=O)c(OC)c1 (configuration not stated),inactive
12,Cn1nc(-c2ccc(N3CCOCC3)c(NS(=O)(=O)c3ccccc3)c2)c2ccccc2c1=O,inactive
13,CCc1ccc(N2CC(C(=O)Nc3ccccc3N3CCCC3)CC2=O)cc1 (configuration not stated),inactive
14,COc1ccc2nc3n(c(=O)c2c1)-c1cc2ccccc2cc1C(=O)NC3Cc1ccccc1 (configuration not stated),inactive
15,COc1cccc(/C=N/NC(=O)c2[nH]nc3c2CCc2ccccc2-3)c1,inactive
16,Cc1ccc(C(c2cc(Cl)c3cccnc3c2O)N2CCN(C)CC2)cc1 (configuration not stated),inactive
17,Cc1nc2c3cc(F)ccc3n(CCN3CCCCC3)c2s1,inactive
18,COc1ccc(F)cc1C1=CC(=O)C[C@H](c2ccc3c(c2)OCO3)C1,inactive
19,CN1C/C(=C\c2ccc(N3CCOCC3)cc2)C(=O)/C(=C/c2ccc(N3CCOCC3)cc2)C1,inactive
20,COc1cc(-c2nc(-c3ccccc3)c(-c3cccs3)[nH]2)cc(OC)c1O,inactive
21,Cc1noc(C)c1COc1ccccc1C(=O)N1CCN(c2cccc(C(F)(F)F)c2)CC1,inactive

row,SMILES,outcome
1,CN(C)c1ccc(/C=C/c2cc[n+](C)c3ccccc23)cc1,inactive
2,COc1ccc(C2C(C(=O)Nc3cc(OC)c(OC)c(OC)c3)c3ccccc3C(=O)N2C)cc1 (configuration not stated),inactive
3,Cn1cc(/C=N/n2cnc3scc(-c4ccc(Cl)cc4)c3c2=O)c2ccccc21,inactive
4,Cc1[nH][nH]c(=O)c1C(c1ccc(-c2ccc(Cl)c(Cl)c2)o1)c1c(C)[nH][nH]c1=O,inactive
5,Cc1ccccc1OCC(O)CN1CCN(CCN2C(=O)c3cccc4cccc(c34)C2=O)CC1 (configuration not stated),inactive
6,COc1cccc(OCC(O)CN2CCN(CCN3C(=O)c4cccc5cccc(c45)C3=O)CC2)c1 (configuration not stated),inactive
7,CC(C)CCN(C(=O)Cc1ccc(Cl)c(Cl)c1)c1c(N)n(Cc2ccccc2)c(=O)[nH]c1=O,inactive
8,CCN(CC)c1ccc(/C=C/c2cccc[n+]2C)c(OC)c1,inactive
9,O=C(Cn1cnc2c(NCc3ccccc3)ncnc21)NCc1ccccc1,inactive
10,CC(=O)c1ccc(Nc2c3c(nc4ccccc24)CCCC3)cc1,inactive
11,COc1ccc(Nc2nc(N3CCCC3)nc3ccccc23)c(OC)c1,inactive
12,CCOc1ccccc1C1CC(=O)Nc2cc3c(cc21)OCO3 (configuration not stated),inactive
13,Cc1ccc(C)c(N2CCN(c3cnn(-c4nc5ccccc5s4)c(=O)c3Cl)CC2)c1,inactive
14,CC(C)(C)c1ccc(C(=O)O/N=C(\N)Cc2cccs2)cc1,inactive
15,O=C(CCl)Nc1cn(-c2ccccc2)nc1-c1ccc(F)cc1,inactive
16,CC1=CC(C)[C@H](/C=N/n2c(=O)[nH]c3c([nH]c4ccc(Br)cc43)c2=O)C(C)C1 (some centres not stated),inactive
17,COc1ccc(-c2nn(C)c(=O)c3ccccc23)cc1NS(C)(=O)=O,inactive
18,CC=Cc1cc2c(c(=O)o1)C(=O)C(O)C(C)O2 (configuration not stated),inactive
19,Cc1noc(C)c1COc1ccc(C(=O)NNC(=O)c2ccccc2F)cc1,inactive
20,Cc1ccc(OCCOC(=O)c2c(-c3ccccc3)noc2C)cc1,inactive
